This is part of a sample that, as a whole, favours compounds with a hit. Of some 83,000 tested, about 20% had one in any assay.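 Method: cells in 96-well plates; compound added at one concentration; 48 h incubation; percent growth measured; values under 10 scored active.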 Active and inactive are the calls of the source.
Tests used:
Assay in all cases: NCI-60 one-dose screen, 48 h (100 = growth as untreated, 0 = no growth, -100 = all killed)
Details in all cases: 10 µM unless noted
NCI-H23 lung = system: NCI-H23 lung
NCI-H226 lung = system: NCI-H226 lung
NCI-H322M lung = system: NCI-H322M lung
HOP-62 NSCLC = system: HOP-62 NSCLC
NCI-H460 lung = system: NCI-H460 lung
HOP-92 NSCLC = system: HOP-92 NSCLC
NCI-H522 lung = system: NCI-H522 lung
A549/ATCC NSCLC = system: A549/ATCC NSCLC
786-0 renal = system: 786-0 renal
COLO 205 colon = system: COLO 205 colon
DU-145 prostate = system: DU-145 prostate
K-562 leukemia = system: K-562 leukemia
MALME-3M melanoma = system: MALME-3M melanoma
MDA-MB-231 breast = system: MDA-MB-231 breast
RXF 393 renal = system: RXF 393 renal
SF-268 CNS = system: SF-268 CNS
SF-295 CNS = system: SF-295 CNS
SF-539 CNS = system: SF-539 CNS
UACC-257 melanoma = system: UACC-257 melanoma
M14 melanoma = system: M14 melanoma

Measured: growth

C/C(CC(C)(C)N1CC1)=N\NC(=O)Nc1cccc2ccccc12
inactive: NCI-H23 lung 68% | NCI-H226 lung 56.4% | NCI-H322M lung 81.2% | HOP-62 NSCLC 62.5% | NCI-H460 lung 42.9% | HOP-92 NSCLC 24.2% | NCI-H522 lung 48.7% | A549/ATCC NSCLC 63% | 786-0 renal 70.4% | COLO 205 colon 52.3% | DU-145 prostate 68.2% | K-562 leukemia 78.2% | MALME-3M melanoma 74.5% | MDA-MB-231 breast 58.3% | RXF 393 renal 39.2% | SF-268 CNS 52.9% | SF-295 CNS 67% | SF-539 CNS 70.3% | UACC-257 melanoma 86.4% | M14 melanoma 72.8%

CCOC(=O)[C@@H](C)C[C@H](Cc1ccccc1)NC(=O)c1nc([C@@H](C[C@H](C(C)C)N(C)C(=O)[C@@H](NC(=O)[C@H]2CCCCN2C)C(C)C)OC(C)=O)sc1CCOCc1ccccc1
inactive: NCI-H23 lung 14.7% | NCI-H322M lung 11.9%
active: NCI-H226 lung -80.6% | HOP-62 NSCLC -42.7% | NCI-H460 lung -54.8% | HOP-92 NSCLC -16.5% | NCI-H522 lung -49.2% | A549/ATCC NSCLC -31.1% | 786-0 renal -38.6% | COLO 205 colon -70.9% | DU-145 prostate -27.3% | K-562 leukemia -31.4% | MALME-3M melanoma -77.4% | MDA-MB-231 breast -49.8% | RXF 393 renal -14.2% | SF-268 CNS -38% | SF-295 CNS -33.6% | SF-539 CNS -69.2% | UACC-257 melanoma -7.85% | M14 melanoma -57.1%

Clc1cccc(N2COOC3(OOC2)C2CC4CC(C2)CC3C4)c1
inactive: NCI-H23 lung 49% | NCI-H226 lung 96.2% | NCI-H322M lung 99.6% | HOP-62 NSCLC 73% | NCI-H460 lung 87.2% | A549/ATCC NSCLC 76% | COLO 205 colon 111% | DU-145 prostate 89.6% | K-562 leukemia 66.2% | MALME-3M melanoma 73.5% | MDA-MB-231 breast 98.9% | RXF 393 renal 92.1% | SF-268 CNS 83.8% | SF-295 CNS 86.1% | SF-539 CNS 73.3% | UACC-257 melanoma 98% | M14 melanoma 93.8%
active: HOP-92 NSCLC -7.89% | NCI-H522 lung 2.67% | 786-0 renal 7.65%

Cn1cc(-c2csc(-c3cn(CCN4CCOCC4)c4ccc(F)cc34)n2)c2cccnc21
inactive: NCI-H23 lung 22.5% | NCI-H226 lung 16.6% | NCI-H322M lung 73.3% | NCI-H460 lung 44.6% | HOP-92 NSCLC 27.2% | A549/ATCC NSCLC 22.5% | 786-0 renal 56.3% | COLO 205 colon 15.9% | DU-145 prostate 40.1% | MALME-3M melanoma 53% | MDA-MB-231 breast 35.1% | RXF 393 renal 71% | SF-268 CNS 41.7% | SF-295 CNS 29.2% | SF-539 CNS 61.5% | UACC-257 melanoma 71%
active: HOP-62 NSCLC 8.52% | NCI-H522 lung -0.645% | K-562 leukemia 9.34% | M14 melanoma 8.08%

CC(=O)OC1C(OC/C2=C/C3[C@@H](C(C)C)CC=C(C)[C@@H]3CC(OC(=O)/C=C/c3cn(C)cn3)[C@]3(C)C=C[C@@]2(O)O3)OCC(O)C1O (stereo not given in full)
inactive: NCI-H23 lung 18.2% | NCI-H226 lung 63.5% | NCI-H322M lung 17.4% | HOP-92 NSCLC 35.3% | A549/ATCC NSCLC 27.9% | 786-0 renal 15.9% | K-562 leukemia 15.7% | MALME-3M melanoma 48.4% | MDA-MB-231 breast 41.8% | SF-268 CNS 45.1% | SF-539 CNS 11.9% | UACC-257 melanoma 60.7%
active: HOP-62 NSCLC 8.78% | NCI-H460 lung 9.03% | NCI-H522 lung 0.4% | COLO 205 colon -24.9% | DU-145 prostate -10.2% | RXF 393 renal -20.6% | SF-295 CNS -3.4% | M14 melanoma -35.7%

CNC(=O)Oc1ccc2c(c1)OCO2
inactive: NCI-H23 lung 103% | NCI-H226 lung 103% | NCI-H322M lung 107% | HOP-62 NSCLC 102% | NCI-H460 lung 106% | HOP-92 NSCLC 108% | NCI-H522 lung 103% | A549/ATCC NSCLC 100% | 786-0 renal 107% | COLO 205 colon 103% | DU-145 prostate 108% | K-562 leukemia 90.1% | MALME-3M melanoma 104% | MDA-MB-231 breast 101% | RXF 393 renal 113% | SF-268 CNS 102% | SF-295 CNS 101% | SF-539 CNS 102% | UACC-257 melanoma 102% | M14 melanoma 107%

CCC1CN1CCCCN1CC1CC (stereo not given)
inactive: NCI-H23 lung 104% | NCI-H226 lung 98.3% | NCI-H322M lung 96.7% | HOP-62 NSCLC 113% | NCI-H460 lung 113% | HOP-92 NSCLC 116% | NCI-H522 lung 95.6% | A549/ATCC NSCLC 104% | 786-0 renal 104% | COLO 205 colon 112% | DU-145 prostate 108% | K-562 leukemia 114% | MALME-3M melanoma 91.6% | MDA-MB-231 breast 96.7% | RXF 393 renal 105% | SF-268 CNS 103% | SF-295 CNS 95.3% | SF-539 CNS 100% | UACC-257 melanoma 97% | M14 melanoma 98%

Cc1c(C)c([N+](=O)[O-])c(C)c(C)c1[N+](=O)[O-]
inactive: NCI-H23 lung 112% | NCI-H226 lung 100% | NCI-H322M lung 121% | HOP-62 NSCLC 109% | NCI-H460 lung 113% | HOP-92 NSCLC 135% | NCI-H522 lung 80.3% | A549/ATCC NSCLC 91.5% | 786-0 renal 103% | COLO 205 colon 119% | DU-145 prostate 108% | K-562 leukemia 102% | MALME-3M melanoma 138% | MDA-MB-231 breast 108% | RXF 393 renal 112% | SF-268 CNS 100% | SF-295 CNS 101% | SF-539 CNS 108% | UACC-257 melanoma 99.5% | M14 melanoma 115%
